These results are taken from PubChem BioAssay (EPA / NIEHS).

Assay [1] is described as follows: ATG_RORE_CIS: Attagene CIS-FACTORIAL HepG2 Assay for human RAR-related Orphan Receptor Element (RORE) (AID 2282959). To be noted: HepG2 Attagene cis-factorial RORE reporter, mRNA; actives raise or lower the signal. A digest of the protocol: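 Transient MRTU transfection of human HepG2 liver cells (FuGene 6); 24 h compound exposure; TriZol RNA, oligo(dT) RT, PCR, FAM labeling, HpaI cut, CE fragment analysis. DMSO = negative control/baseline.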

Assay [2] in a line: ATG_Sox_CIS: Attagene CIS-FACTORIAL HepG2 Assay for human SRY-box transcription factor (SOX) (AID 2282960). As to conditions: HepG2 Attagene cis-factorial SOX reporter, mRNA; actives raise or lower the signal. A digest of the protocol:
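Endogenous factor activity in human liver HepG2 cells carrying transfected cis-regulated reporter units. RNA taken 24 h post-dose, reverse-transcribed, PCR-amplified and sized by capillary electrophoresis. Gain or loss of signal fitted relative to DMSO.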

The target in assay [3] is Transcription factor Sp1 (Homo sapiens) (UniProt P08047). Description: ATG_Sp1_CIS: Attagene CIS-FACTORIAL HepG2 Assay for human Specificity Protein 1 (Sp1) (AID 2282961). To be noted: HepG2 Sp1 cis-reporter transcription, actives raise or lower the signal. A digest of the protocol:
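Transient MRTU-transfected HepG2, 24 h compound exposure. Total RNA → oligo(dT) RT → PCR of reporter → 6-FAM primer extension → HpaI digest → CE. Endpoint fitted both directions vs DMSO.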

Assay [4] in a line: ATG_SREBP_CIS: Attagene CIS-FACTORIAL HepG2 Assay for human Sterol Regulatory Element Binding (SREBP) (AID 2282962). To be noted: HepG2 Attagene cis-factorial SREBP reporter, mRNA; actives raise or lower the signal. A digest of the protocol:
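In this cis-format assay, HepG2 liver cells express reporters controlled by promoter elements responsive to native transcription factors. Exposure lasts 24 h; reporter mRNA fluorescence from capillary electrophoresis gives the signal, fitted bidirectionally against DMSO.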

Assay [5] deals with Signal transducer and activator of transcription 3 (Homo sapiens) (UniProt P40763). Description: ATG_STAT3_CIS: Attagene CIS-FACTORIAL HepG2 Assay for human Signal Transducer and Activator of Transcription 3 (STAT3) (AID 2282963). To be noted: HepG2, Attagene cis-factorial STAT3 reporter transcription; actives raise or lower the signal. A digest of the protocol: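 HepG2, MRTU-transfected, 24 h dosing. RNA → RT → PCR → FAM label → HpaI → CE. Bidirectional fit vs DMSO.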
Sequence of Signal transducer and activator of transcription 3 (Homo sapiens) (P40763 whole entry, looked up): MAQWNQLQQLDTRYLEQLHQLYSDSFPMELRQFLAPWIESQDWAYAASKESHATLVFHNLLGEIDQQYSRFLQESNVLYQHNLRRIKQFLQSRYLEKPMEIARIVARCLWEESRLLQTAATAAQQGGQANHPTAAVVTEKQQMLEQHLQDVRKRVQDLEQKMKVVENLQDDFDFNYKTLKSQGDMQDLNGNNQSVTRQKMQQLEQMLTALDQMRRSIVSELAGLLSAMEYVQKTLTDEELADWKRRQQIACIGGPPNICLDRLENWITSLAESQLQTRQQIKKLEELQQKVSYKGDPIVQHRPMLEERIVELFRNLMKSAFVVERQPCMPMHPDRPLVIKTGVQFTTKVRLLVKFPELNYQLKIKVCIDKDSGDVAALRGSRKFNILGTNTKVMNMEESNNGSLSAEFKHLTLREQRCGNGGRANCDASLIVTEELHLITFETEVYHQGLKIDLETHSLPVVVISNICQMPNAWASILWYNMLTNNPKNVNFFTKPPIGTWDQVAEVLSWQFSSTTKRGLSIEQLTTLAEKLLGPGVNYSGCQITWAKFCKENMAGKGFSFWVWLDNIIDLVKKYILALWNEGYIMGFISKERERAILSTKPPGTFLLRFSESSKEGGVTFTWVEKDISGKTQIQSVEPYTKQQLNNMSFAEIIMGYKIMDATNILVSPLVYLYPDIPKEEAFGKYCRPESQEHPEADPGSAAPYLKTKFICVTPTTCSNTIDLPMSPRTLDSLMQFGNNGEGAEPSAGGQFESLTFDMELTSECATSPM

Assay [6] is described as follows: ATG_TA_CIS: Attagene CIS-FACTORIAL HepG2 Assay for human TA Basal Promoter (AID 2282964). To be noted: HepG2 Attagene CIS-factorial TA basal promoter reporter; actives raise or lower the signal. A digest of the protocol:
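Background internal-marker endpoint from a 52-component HepG2 cis-reporter panel. Cells treated 24 h; reporter transcripts quantified via RT-PCR and CE fluorescence against DMSO baseline.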

The nature of assay [7]: ATG_TCF_b_cat_CIS: Attagene CIS-FACTORIAL HepG2 Assay for human T-Cell-Factor with beta-catenin (TCF/b-cat) (AID 2282965). As to conditions: HepG2 TCF/beta-catenin cis-reporter transcription, actives raise or lower the signal. A digest of the protocol:
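Using capillary electrophoresis as the read-out, labelled reporter cDNA fragments from transiently transfected HepG2 were sized and quantified. Exposure lasted 24 hours; activity in either direction was referenced to DMSO.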

A short description of assay [8]: ATG_TGFb_CIS: Attagene CIS-FACTORIAL HepG2 Assay for human Transforming Growth Factor (TGF) (AID 2282967). As to conditions: HepG2 Attagene CIS TGFb reporter, mRNA transcription; actives raise or lower the signal. A digest of the protocol:
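Liver HepG2 line, cis-factorial reporter panel, 24 h dosing. Quantitation: RT-PCR products labeled with 6-FAM, cut with HpaI, resolved by capillary electrophoresis; DMSO-referenced bidirectional analysis.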

Assay [9] in a line: ATG_VDRE_CIS: Attagene CIS-FACTORIAL HepG2 Assay for human Vitamin D Receptor Element (VDRE) (AID 2282968). As to conditions: HepG2 VDRE cis-reporter transcription, actives raise or lower the signal. A digest of the protocol: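 Steps: transfect HepG2 with multiple reporter transcription units; dose chemicals 24 h; isolate RNA; RT-PCR; label with 6-FAM primer extension; HpaI digest; capillary electrophoresis. Curves fitted both directions against DMSO.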

Assay [10] addresses Estrogen receptor (Homo sapiens) (UniProt P03372). The assay is described as follows: ATG_ERa_TRANS: Attagene TRANS-FACTORIAL HepG2 Assay for human Estrogen Receptor alpha (ERa) (AID 2282970; active = hit-call score of the fitted dose curve at least 0.9, where 1 is the maximum). To be noted: HepG2 Attagene TRANS ERa GAL4 reporter, mRNA. A digest of the protocol: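 Reporter mRNA induction after 24 hours, detected by fluorescent RT-PCR and capillary electrophoresis, gives the read-out. Cells are HepG2 transiently transfected with GAL4-UAS reporter transcription units responding to chimeric NR-Gal4. Activity is taken as gain of signal over DMSO baseline.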

Assay [11] concerns the target X-box-binding protein 1 (Homo sapiens) (UniProt P17861). Description: ATG_Xbp1_CIS: Attagene CIS-FACTORIAL HepG2 Assay for human X-box Binding Protein 1 (XBP1) (AID 2282972). As to conditions: HepG2 XBP1 cis-element reporter, Attagene multiplex; actives raise or lower the signal. A digest of the protocol: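 Changes in reporter transcript abundance, read by RT-PCR and capillary electrophoresis, reflect endogenous transcription factor activity. Transfected HepG2 cells received compound for 24 hours; DMSO defined baseline for bidirectional analysis.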

Assay [12] can be described thus: ATG_GAL4_TRANS: Attagene TRANS-FACTORIAL HepG2 Assay for GAL4 (Internal Marker) (AID 2282976; active = hit-call score of the fitted dose curve at least 0.9, where 1 is the maximum). As to conditions: HepG2 Attagene TRANS GAL4 internal marker reporter. A digest of the protocol: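 RT-PCR/capillary electrophoresis readout of reporter mRNA. HepG2, transient MRTU transfection (GAL4-UAS reporters), 24 h compound exposure. Background-control endpoint, positive direction vs DMSO baseline.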

Assay [13] is described as follows: ATG_TAL_CIS: Attagene CIS-FACTORIAL HepG2 Assay for human TAL Basal Promoter (AID 2282966).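 Note: background control endpoint measuring basal TAL promoter reporter mRNA not a specific factor.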 To be noted: HepG2 Attagene cis-factorial TAL promoter reporter; actives raise or lower the signal. A digest of the protocol: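 HepG2, transient MRTU transfection, 24 h compound exposure; RNA → oligo(dT) RT → PCR → 6-FAM primer extension → HpaI digest → CE fluorescence. Bidirectional curve fit vs DMSO. Background-control readout.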

Assay [14] addresses Nuclear receptor subfamily 1 group I member 3 (Homo sapiens) (UniProt Q14994). Description: ATG_CAR_TRANS: Attagene TRANS-FACTORIAL HepG2 Assay for human Constitutive Androstane Receptor (CAR) (AID 2282969; active = hit-call score of the fitted dose curve at least 0.9, where 1 is the maximum;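 note: activators raise reporter mRNA above DMSO so AC50 marks induction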). As to conditions: HepG2 Attagene TRANS-FACTORIAL CAR reporter. A digest of the protocol:
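Steps: transient transfection of HepG2 with multiple GAL4-UAS reporter units; 24 h compound incubation; RNA isolation, RT-PCR, 6-FAM primer extension, HpaI digest; capillary electrophoresis. Gain-of-signal relative to DMSO negative control.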

Assay [15] in a line: ATG_M_19_TRANS: Attagene TRANS-FACTORIAL HepG2 Assay for M19 Transcription Factor (Internal Marker) (AID 2282974; active = hit-call score of the fitted dose curve at least 0.9, where 1 is the maximum). To be noted: HepG2 Attagene TRANS-FACTORIAL M19 internal marker reporter. A digest of the protocol:
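Fluorescence of 6-FAM-labelled reporter cDNA fragments, separated by capillary electrophoresis, served as the readout. These derived from HepG2 cells carrying transfected GAL4-UAS reporter units after 24 h dosing, with DMSO as negative control.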

For assay [16], the target named is Steroid hormone receptor ERR1 (Homo sapiens) (UniProt P11474). Description: ATG_ERRa_TRANS: Attagene TRANS-FACTORIAL HepG2 Assay for human Estrogen-Related Receptor alpha (ERRa) (AID 2282971; active = hit-call score of the fitted dose curve at least 0.9, where 1 is the maximum). To be noted: HepG2 Attagene TRANS reporter, ERRa transactivation. A digest of the protocol:
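Transfected HepG2, 24 h dosing, ERRa-Gal4 chimera driving GAL4-UAS reporter. Readout: reporter mRNA via RT-PCR plus capillary electrophoresis (fluorescence). Positive direction vs DMSO control.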

Assay [17] deals with Estrogen-related receptor gamma (Homo sapiens) (UniProt P62508). Description: ATG_ERRg_TRANS: Attagene TRANS-FACTORIAL HepG2 Assay for human Estrogen-Related Receptor gamma (ERRg) (AID 2282977; active = hit-call score of the fitted dose curve at least 0.9, where 1 is the maximum;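 note: hits increase reporter signal over DMSO so potencies reflect activators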). To be noted: HepG2 Attagene TRANS reporter, ERRg transactivation. A digest of the protocol: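 Induction of reporter transcripts through a chimeric NR-Gal4 protein is quantified in transfected human HepG2 liver cells after 24 h chemical exposure, using RT-PCR with capillary electrophoresis detection and DMSO as baseline.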
Sequence of Estrogen-related receptor gamma (Homo sapiens) (P62508 whole entry, looked up, the tested form may be a part): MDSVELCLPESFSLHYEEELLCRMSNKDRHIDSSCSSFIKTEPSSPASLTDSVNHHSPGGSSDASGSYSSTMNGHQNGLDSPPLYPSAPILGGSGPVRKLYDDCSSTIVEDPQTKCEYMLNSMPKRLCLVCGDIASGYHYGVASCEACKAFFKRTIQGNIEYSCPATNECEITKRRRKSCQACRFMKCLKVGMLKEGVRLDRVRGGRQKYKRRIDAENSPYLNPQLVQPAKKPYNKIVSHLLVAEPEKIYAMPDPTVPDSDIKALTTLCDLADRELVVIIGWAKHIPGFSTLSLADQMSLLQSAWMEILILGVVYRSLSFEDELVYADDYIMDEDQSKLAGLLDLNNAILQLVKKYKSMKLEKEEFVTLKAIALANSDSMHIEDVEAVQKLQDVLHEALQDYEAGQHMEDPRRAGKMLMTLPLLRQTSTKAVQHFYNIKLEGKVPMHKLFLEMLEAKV

For assay [18], the target named is Bile acid receptor (Homo sapiens) (UniProt Q96RI1). The assay is described as follows: ATG_FXR_TRANS: Attagene TRANS-FACTORIAL HepG2 Assay for Farnesoid X Receptor (FXR) (AID 2282979; active = hit-call score of the fitted dose curve at least 0.9, where 1 is the maximum;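 note: hits raise reporter mRNA above DMSO so AC50 marks FXR activation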). As to conditions: HepG2 Attagene TRANS FXR-GAL4 reporter transcription. A digest of the protocol:
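Read-out: fluorescent reporter transcripts quantified by capillary electrophoresis after RT-PCR of total RNA. Source cells were HepG2 transiently carrying chimeric NR-GAL4 plus GAL4-UAS reporter units, dosed 24 h. Activity fitted upward relative to DMSO baseline.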

Assay [19] can be described thus: ATG_PPRE_CIS: Attagene CIS-FACTORIAL HepG2 Assay for human Peroxisome Proliferator-activated Response Element (PPRE) (AID 2282958). To be noted: HepG2 PPRE cis-element reporter, Attagene transcription factor profiling; actives raise or lower the signal. A digest of the protocol: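 HepG2, transient MRTU transfection (cis promoter elements, endogenous TFs). 24 h dosing. RNA → oligo(dT) RT → PCR → 6-FAM primer extension → HpaI digest → CE. Bidirectional fit vs DMSO.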

For assay [20], the target named is Glucocorticoid receptor (Homo sapiens) (UniProt P04150). The assay is described as follows: ATG_GR_TRANS: Attagene TRANS-FACTORIAL HepG2 Assay for human Glucocorticoid Receptor (GR) (AID 2282978; active = hit-call score of the fitted dose curve at least 0.9, where 1 is the maximum;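 note: activators score as hits since higher reporter transcript over DMSO is fitted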). To be noted: HepG2 Attagene TRANS GR reporter, mRNA transcription. A digest of the protocol:
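Fluorescent capillary-electrophoresis quantitation of reporter mRNA is the readout, taken 24 h after dosing human HepG2 cells carrying transiently transfected GAL4-UAS reporter units activated by chimeric NR-GAL4 fusions; activity scored as induction over DMSO.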

Records with an inconclusive call do not appear. The source made the active and inactive calls. Rule for the calls, unless noted: active = hit-call score of the fitted dose curve at least 0.9, where 1 is the maximum; inactive = score below 0.9.

Sequence of Nuclear receptor subfamily 1 group I member 3 (Homo sapiens) (Q14994 whole entry, looked up, the tested form may be a part): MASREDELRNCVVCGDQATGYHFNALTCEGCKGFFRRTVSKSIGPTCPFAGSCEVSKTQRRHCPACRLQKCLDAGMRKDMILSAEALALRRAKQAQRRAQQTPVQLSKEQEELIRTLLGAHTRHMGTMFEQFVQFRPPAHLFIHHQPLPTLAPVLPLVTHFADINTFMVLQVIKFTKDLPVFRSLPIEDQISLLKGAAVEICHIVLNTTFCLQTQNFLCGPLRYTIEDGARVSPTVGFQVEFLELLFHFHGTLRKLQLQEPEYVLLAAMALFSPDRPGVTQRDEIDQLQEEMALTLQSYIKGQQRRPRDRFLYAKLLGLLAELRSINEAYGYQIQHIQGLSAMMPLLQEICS
Sequence of Transcription factor Sp1 (Homo sapiens) (P08047 whole entry, looked up): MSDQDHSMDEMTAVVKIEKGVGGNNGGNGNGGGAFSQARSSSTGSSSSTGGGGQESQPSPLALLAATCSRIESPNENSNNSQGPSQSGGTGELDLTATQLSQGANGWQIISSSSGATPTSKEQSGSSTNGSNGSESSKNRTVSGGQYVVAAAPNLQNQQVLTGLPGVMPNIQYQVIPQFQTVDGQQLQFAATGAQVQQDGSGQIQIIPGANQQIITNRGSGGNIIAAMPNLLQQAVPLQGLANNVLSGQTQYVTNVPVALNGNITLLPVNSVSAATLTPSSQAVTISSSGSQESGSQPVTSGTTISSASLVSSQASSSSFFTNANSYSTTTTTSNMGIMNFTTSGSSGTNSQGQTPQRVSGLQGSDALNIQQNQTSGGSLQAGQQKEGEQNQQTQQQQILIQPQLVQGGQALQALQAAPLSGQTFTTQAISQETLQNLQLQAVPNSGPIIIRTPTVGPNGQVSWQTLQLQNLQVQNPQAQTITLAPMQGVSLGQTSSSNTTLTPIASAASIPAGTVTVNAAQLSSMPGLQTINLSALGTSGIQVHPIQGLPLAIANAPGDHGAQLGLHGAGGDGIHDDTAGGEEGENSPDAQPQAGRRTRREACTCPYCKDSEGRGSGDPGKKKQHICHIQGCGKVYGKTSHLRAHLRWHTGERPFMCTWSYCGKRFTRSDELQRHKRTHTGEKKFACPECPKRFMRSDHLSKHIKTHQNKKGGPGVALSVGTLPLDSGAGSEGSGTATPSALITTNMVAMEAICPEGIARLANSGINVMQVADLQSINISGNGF
Sequence of X-box-binding protein 1 (Homo sapiens) (P17861 whole entry, looked up): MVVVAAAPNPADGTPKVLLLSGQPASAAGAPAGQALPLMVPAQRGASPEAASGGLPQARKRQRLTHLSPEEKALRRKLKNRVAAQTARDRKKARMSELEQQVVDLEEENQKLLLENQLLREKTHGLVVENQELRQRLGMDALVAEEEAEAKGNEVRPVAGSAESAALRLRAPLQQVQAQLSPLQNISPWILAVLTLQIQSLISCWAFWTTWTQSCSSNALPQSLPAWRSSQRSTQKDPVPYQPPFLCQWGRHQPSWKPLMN
Sequence of Estrogen receptor (Homo sapiens) (P03372 whole entry, looked up, the tested form may be a part): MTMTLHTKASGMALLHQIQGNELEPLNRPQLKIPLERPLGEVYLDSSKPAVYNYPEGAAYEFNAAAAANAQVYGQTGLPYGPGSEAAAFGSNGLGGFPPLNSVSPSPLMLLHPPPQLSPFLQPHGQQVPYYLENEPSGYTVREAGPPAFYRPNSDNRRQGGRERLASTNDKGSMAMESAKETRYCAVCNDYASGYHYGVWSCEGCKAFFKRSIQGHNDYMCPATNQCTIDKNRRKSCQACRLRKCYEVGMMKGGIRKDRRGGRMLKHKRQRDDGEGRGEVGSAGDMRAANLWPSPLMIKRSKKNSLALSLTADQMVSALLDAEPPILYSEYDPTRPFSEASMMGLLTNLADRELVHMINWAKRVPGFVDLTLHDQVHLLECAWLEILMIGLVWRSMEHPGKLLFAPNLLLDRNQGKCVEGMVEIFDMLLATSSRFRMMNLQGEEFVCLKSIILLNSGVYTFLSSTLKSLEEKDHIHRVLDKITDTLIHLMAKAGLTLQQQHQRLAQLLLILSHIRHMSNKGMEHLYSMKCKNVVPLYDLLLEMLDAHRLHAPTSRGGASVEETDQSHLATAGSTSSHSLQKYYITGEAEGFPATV
Sequence of Bile acid receptor (Homo sapiens) (Q96RI1 whole entry, looked up, the tested form may be a part): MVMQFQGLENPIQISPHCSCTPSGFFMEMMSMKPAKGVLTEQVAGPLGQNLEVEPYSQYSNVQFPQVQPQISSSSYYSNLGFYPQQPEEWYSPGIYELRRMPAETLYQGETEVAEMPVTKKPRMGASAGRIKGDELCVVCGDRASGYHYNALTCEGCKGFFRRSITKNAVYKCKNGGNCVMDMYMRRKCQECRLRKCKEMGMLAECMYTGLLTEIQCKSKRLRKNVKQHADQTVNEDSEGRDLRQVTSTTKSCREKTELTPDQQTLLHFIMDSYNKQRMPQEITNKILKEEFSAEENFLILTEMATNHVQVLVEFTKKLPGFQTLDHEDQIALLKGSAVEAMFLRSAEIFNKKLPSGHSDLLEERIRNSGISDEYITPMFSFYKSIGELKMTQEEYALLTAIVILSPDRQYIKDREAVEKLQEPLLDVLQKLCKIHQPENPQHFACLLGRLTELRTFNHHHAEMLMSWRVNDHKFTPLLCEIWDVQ
Sequence of Steroid hormone receptor ERR1 (Homo sapiens) (P11474 whole entry, looked up, the tested form may be a part): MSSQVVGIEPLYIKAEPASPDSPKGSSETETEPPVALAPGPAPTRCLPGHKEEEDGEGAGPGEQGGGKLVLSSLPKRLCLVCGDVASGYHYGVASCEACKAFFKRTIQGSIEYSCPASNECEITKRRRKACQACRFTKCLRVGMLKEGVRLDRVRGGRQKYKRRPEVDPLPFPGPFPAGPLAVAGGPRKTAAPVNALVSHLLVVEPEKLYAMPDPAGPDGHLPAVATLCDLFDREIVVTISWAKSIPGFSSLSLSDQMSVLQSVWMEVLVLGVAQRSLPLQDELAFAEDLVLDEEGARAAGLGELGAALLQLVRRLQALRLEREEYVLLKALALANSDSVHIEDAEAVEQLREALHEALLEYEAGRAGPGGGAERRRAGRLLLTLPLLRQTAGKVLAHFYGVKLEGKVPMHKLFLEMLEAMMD
Sequence of Glucocorticoid receptor (Homo sapiens) (P04150 whole entry, looked up, the tested form may be a part): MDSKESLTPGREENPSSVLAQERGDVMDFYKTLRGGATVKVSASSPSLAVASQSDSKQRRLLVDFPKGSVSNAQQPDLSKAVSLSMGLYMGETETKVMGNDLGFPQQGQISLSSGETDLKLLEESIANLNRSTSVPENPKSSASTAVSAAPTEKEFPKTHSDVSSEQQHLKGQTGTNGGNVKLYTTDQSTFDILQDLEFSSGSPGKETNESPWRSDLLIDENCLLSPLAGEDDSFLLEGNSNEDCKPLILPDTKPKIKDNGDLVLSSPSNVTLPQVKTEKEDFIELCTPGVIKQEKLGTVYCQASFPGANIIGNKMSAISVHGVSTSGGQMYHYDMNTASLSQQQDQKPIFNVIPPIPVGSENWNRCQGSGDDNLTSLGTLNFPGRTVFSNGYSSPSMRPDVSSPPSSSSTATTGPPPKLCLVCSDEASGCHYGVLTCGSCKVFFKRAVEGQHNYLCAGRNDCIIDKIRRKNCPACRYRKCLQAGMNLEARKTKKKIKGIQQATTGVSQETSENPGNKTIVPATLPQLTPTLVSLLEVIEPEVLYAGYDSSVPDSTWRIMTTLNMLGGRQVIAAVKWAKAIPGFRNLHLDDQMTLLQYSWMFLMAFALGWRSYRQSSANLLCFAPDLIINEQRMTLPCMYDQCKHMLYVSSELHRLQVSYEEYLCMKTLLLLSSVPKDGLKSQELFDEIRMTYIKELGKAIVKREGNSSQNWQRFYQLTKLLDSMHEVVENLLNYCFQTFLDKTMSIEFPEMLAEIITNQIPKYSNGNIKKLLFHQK

On to `CC1(C)Cc2cccc(O)c2O1`, for which the compound was called inactive in assay [1], in assay [2], in assay [3], in assay [4], in [5] and in assay [6]. The compound was classed as inactive in [7], in assay [8], in assay [9], in assay [10], in assay [11] and in [12].
Regarding `CC(C)CCCCCCOC(=O)c1ccccc1C(=O)OCCCCCCC(C)C`, the outcome in [2], in assay [3], in [4], in [6], in [7] and in [13] was inactive. Also, the result in [8], in assay [9], in [14], in assay [11] and in assay [15] was inactive.
Take `COc1cc2c(cc1OC)[C@@]13CCN4CC5=CCO[C@H]6CC(=O)N2[C@H]1[C@H]6[C@H]5C[C@H]43`: the compound was called inactive in [1], in assay [2], in assay [3], in assay [4], in assay [5] and in assay [6]. Also, the call in assay [7], in assay [13], in assay [8], in [9], in assay [10] and in assay [11] was inactive. For the same compound, in assay [15], the outcome was inactive.
On to `O=[N+]([O-])c1ccc(O)c([N+](=O)[O-])c1`, for which the compound was called inactive in assay [1], in assay [3], in [4], in assay [5], in assay [6] and in [7]. Also, the compound was called inactive in assay [13], in [8], in assay [16], in assay [11] and in assay [17].
Take `CN(C)N=O`: the call in assay [1], in [2], in assay [3], in assay [4], in assay [5] and in assay [7] was inactive. Besides, the result in assay [13], in assay [8], in assay [9], in assay [14], in assay [11] and in assay [15] was inactive. Also, the compound was called inactive in assay [12] and in assay [18].
As to `Cl/C=C/Cl`, the call in [1], in [3], in assay [4], in assay [6], in assay [7] and in assay [13] was inactive. The result in assay [8], in assay [9] and in assay [11] was inactive.
Turning to `Cc1ccccc1N`, the outcome in [1], in assay [2], in [3], in assay [4], in assay [5] and in assay [6] was inactive. Further, the call in [7], in assay [13], in assay [8], in [11], in assay [15] and in assay [12] was inactive.
For `COP(=S)(OC)Oc1cc(Cl)c(Cl)cc1Cl`, the AC50 in [19] is 26.6 µM (active); in assay [8], 79.6 µM (active); in [10] it was 36.3 µM (active). The compound was called inactive in assay [2], in assay [3], in assay [4], in [6], in assay [7] and in assay [14]. Further, the result in [11] and in assay [20] was inactive.
With `CC1CN1P(=O)(N1CC1C)N1CC1C` (centres undefined), the result in assay [1], in assay [2], in assay [3], in [4], in assay [5] and in assay [7] was inactive. For the same compound, the result in [13], in [8], in assay [9], in assay [14] and in [11] was inactive.

Broadly, the AC50 is the midpoint of the concentration-response curve, whichever way the signal moves.
